Source: PubChem BioAssay (EPA / NIEHS)
Records with an inconclusive call do not appear. Some compounds were tested as several samples or in several runs, with calls that do not always agree. Activity calls are given as the source filed them. How the source made its calls, unless noted: active means hit-call score of the fitted dose curve at least 0.9, where 1 is the maximum; inactive means score below 0.9.

Assays:
[1] = target: Glucocorticoid receptor (Homo sapiens) (UniProt P04150); test: ATG_GR_TRANS: Attagene TRANS-FACTORIAL HepG2 Assay for human Glucocorticoid Receptor (GR) (AID 2282978; active means hit-call score of the fitted dose curve at least 0.9, where 1 is the maximum;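 further: activators score as hits since higher reporter transcript over DMSO is fitted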); conditions: HepG2 Attagene TRANS GR reporter, mRNA transcription
Glucocorticoid receptor (Homo sapiens), sequence (P04150 whole entry, looked up): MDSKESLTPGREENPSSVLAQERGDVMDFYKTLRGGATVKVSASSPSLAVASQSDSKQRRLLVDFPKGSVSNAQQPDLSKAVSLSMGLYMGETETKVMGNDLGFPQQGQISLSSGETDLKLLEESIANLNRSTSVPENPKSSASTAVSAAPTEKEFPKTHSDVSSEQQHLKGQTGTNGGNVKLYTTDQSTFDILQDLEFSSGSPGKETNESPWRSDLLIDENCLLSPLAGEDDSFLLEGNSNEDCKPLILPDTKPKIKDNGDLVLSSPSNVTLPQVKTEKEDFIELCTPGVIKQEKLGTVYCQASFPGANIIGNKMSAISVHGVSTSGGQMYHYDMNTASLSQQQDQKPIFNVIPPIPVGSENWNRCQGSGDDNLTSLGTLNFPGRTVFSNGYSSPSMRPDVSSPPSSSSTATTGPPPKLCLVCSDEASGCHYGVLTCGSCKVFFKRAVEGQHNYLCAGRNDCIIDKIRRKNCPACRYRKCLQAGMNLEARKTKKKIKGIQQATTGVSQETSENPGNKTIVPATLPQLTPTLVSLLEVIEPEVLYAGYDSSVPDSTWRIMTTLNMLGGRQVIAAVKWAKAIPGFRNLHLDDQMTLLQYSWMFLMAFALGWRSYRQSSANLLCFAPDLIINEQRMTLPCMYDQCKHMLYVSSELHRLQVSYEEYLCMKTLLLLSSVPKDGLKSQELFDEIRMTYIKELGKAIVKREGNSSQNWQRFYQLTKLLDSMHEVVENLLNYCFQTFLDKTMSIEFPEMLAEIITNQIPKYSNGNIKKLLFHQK
Summary of the method: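 After 24 h incubation with test chemical, transfected HepG2 cells were lysed for RNA; reporter cDNA was amplified, FAM-labelled, HpaI-digested and sized on a capillary analyser. Signal gain relative to DMSO was scored.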

[2] = target: Oxysterols receptor LXR-beta (Homo sapiens) (UniProt P55055); test: ATG_LXRb_TRANS: Attagene TRANS-FACTORIAL HepG2 Assay for human Liver X Receptor beta (LXRb) (AID 2282981; active means hit-call score of the fitted dose curve at least 0.9, where 1 is the maximum); conditions: HepG2 Attagene TRANS GAL4-LXRb reporter, mRNA
Oxysterols receptor LXR-beta (Homo sapiens), sequence (P55055 whole entry, looked up, the tested form may be a part): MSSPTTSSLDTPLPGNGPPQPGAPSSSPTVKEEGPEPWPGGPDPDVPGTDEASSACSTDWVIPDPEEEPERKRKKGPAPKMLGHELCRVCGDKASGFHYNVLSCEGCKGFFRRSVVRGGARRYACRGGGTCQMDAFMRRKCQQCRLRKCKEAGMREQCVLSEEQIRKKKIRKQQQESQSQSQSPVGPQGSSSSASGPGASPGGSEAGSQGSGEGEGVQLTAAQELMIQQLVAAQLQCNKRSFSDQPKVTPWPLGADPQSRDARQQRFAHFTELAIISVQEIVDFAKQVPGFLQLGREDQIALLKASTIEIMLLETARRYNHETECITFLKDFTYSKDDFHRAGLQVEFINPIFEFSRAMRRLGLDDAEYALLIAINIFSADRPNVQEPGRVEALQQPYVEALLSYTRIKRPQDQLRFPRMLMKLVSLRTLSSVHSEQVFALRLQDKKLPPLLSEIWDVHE
Summary of the method: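 HepG2 cells transiently transfected with GAL4-UAS reporter units for chimeric NR-Gal4 proteins, dosed for 24 h. Reporter transcripts measured by RT-PCR and capillary electrophoresis; gain-of-signal fitting relative to DMSO.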

[3] = ATG_M_06_TRANS: Attagene TRANS-FACTORIAL HepG2 Assay for M06 Transcription Factor (Internal Marker) (AID 2282983; active means hit-call score of the fitted dose curve at least 0.9, where 1 is the maximum); conditions: HepG2 Attagene TRANS M06 internal marker reporter
Summary of the method: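 Measured by capillary electrophoresis of fluorescently labelled RT-PCR products, this endpoint reflects reporter mRNA in HepG2 cells harbouring exogenous NR-GAL4 reporter constructs after 24 h exposure, with DMSO as baseline.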

[4] = ATG_M_32_TRANS: Attagene TRANS-FACTORIAL HepG2 Assay for M32 Transcription Factor (Internal Marker) (AID 2282984; active means hit-call score of the fitted dose curve at least 0.9, where 1 is the maximum;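 further: transcript level of a background control reporter unit measured by RT-PCR and capillary electrophoresis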); conditions: HepG2 Attagene TRANS M32 internal marker reporter
Summary of the method: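 HepG2 cells transiently transfected with GAL4-UAS reporter units, dosed for 24 hours. Reporter mRNA quantified by RT-PCR, 6-FAM labelling, HpaI digestion and capillary electrophoresis; internal-marker signal fitted upward relative to DMSO.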

[5] = target: Nuclear receptor subfamily 4 group A member 2 (Homo sapiens) (UniProt P43354); test: ATG_NURR1_TRANS: Attagene TRANS-FACTORIAL HepG2 Assay for human Nuclear Receptor Related Protein 1 (NURR1) (AID 2282985; active means hit-call score of the fitted dose curve at least 0.9, where 1 is the maximum); conditions: HepG2 Attagene TRANS reporter, mRNA readout
Nuclear receptor subfamily 4 group A member 2 (Homo sapiens), sequence (P43354 whole entry, looked up, the tested form may be a part): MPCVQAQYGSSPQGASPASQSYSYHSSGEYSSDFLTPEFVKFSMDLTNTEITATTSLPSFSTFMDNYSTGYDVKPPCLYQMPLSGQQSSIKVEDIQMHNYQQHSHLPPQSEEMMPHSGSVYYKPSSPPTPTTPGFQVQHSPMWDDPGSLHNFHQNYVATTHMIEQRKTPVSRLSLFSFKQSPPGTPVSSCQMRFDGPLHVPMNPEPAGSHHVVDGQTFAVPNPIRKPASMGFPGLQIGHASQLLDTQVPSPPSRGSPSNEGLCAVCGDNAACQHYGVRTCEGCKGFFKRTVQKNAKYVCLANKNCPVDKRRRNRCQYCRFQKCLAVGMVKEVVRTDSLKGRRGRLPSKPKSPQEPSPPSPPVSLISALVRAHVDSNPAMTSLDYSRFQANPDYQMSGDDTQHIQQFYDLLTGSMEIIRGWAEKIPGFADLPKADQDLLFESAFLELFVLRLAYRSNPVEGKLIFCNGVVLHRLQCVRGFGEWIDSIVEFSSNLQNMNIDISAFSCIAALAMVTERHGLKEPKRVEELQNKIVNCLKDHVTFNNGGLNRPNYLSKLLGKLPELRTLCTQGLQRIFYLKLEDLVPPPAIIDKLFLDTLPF
Summary of the method: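 HepG2 cells transiently transfected with NURR1-Gal4 chimera and GAL4-UAS reporter units; after 24 hr compound exposure, reporter mRNA quantified by RT-PCR and capillary electrophoresis; gain of signal fitted against DMSO.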

[6] = target: Transcriptional activator Myb (Homo sapiens) (UniProt P10242); test: ATG_Myb_CIS: Attagene CIS-FACTORIAL HepG2 Assay for human Myeloblastosis (Myb) Proto-Oncogene Transcription Factor (AID 2282986); conditions: HepG2 Attagene CIS-FACTORIAL Myb reporter transcription; actives raise or lower the signal
Transcriptional activator Myb (Homo sapiens), sequence (P10242 whole entry, looked up): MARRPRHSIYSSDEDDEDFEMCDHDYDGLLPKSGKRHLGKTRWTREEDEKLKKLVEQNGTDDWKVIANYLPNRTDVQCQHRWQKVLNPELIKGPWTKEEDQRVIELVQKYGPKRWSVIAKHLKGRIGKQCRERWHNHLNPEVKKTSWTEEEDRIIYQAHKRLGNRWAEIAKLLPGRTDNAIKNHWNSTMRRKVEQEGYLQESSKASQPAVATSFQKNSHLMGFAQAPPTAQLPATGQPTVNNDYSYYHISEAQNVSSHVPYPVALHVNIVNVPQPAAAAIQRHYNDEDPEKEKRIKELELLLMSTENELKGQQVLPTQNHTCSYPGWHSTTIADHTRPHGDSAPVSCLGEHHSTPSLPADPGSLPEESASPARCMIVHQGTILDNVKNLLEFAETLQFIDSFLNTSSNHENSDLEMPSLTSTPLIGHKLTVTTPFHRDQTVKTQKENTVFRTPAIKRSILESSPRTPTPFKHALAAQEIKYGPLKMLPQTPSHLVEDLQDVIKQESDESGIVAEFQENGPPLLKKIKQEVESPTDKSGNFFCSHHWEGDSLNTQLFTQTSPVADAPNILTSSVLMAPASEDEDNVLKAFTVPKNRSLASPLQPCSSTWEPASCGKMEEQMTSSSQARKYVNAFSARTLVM
Summary of the method: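 After 24 h of compound dosing, total RNA from transfected HepG2 cells is reverse-transcribed and the reporter sequences amplified, labeled and separated by capillary electrophoresis. Values come from bidirectional fitting against DMSO.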

[7] = target: Nuclear respiratory factor 1 (Homo sapiens) (UniProt Q16656); test: ATG_NRF1_CIS: Attagene CIS-FACTORIAL HepG2 Assay for human Nuclear Respiratory Factor 1 (NRF1) Orphan Gene (AID 2282987); conditions: HepG2 NRF1 cis-element reporter, Attagene multiplex; actives raise or lower the signal
Nuclear respiratory factor 1 (Homo sapiens), sequence (Q16656 whole entry, looked up): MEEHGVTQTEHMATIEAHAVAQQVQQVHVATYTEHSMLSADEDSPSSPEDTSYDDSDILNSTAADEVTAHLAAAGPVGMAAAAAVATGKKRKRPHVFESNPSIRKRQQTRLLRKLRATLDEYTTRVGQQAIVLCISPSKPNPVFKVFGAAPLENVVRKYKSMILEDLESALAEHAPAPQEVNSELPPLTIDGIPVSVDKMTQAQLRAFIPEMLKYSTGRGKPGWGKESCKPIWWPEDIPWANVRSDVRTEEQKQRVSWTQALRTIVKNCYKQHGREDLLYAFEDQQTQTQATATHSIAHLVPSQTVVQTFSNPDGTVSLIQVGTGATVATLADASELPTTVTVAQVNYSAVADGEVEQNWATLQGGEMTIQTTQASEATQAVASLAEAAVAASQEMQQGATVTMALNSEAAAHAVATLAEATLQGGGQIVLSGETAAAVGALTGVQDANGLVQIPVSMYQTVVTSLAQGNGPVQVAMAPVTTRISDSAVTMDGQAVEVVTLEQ
Summary of the method: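 Measured: fluorescent reporter-specific RT-PCR products from transfected HepG2 cells, separated by capillary electrophoresis. Exposure lasted 24 h. Analysis used bidirectional curve fitting with DMSO as negative control.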

[8] = ATG_NFI_CIS: Attagene CIS-FACTORIAL HepG2 Assay for human Nuclear Factor I (NFI) (AID 2282989); conditions: HepG2 cis-regulatory reporter, NFI response element transcription; actives raise or lower the signal
Summary of the method: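 Multiplexed cis-reporter system in human HepG2 cells reports native TF activity as reporter mRNA induction 24 h post-dose. Fragments labelled with 6-FAM, HpaI-digested and resolved by capillary electrophoresis; activity fitted both directions versus DMSO.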

[9] = target: Myc proto-oncogene protein (Homo sapiens) (UniProt P01106); test: ATG_Myc_CIS: Attagene CIS-FACTORIAL HepG2 Assay for human Myelocytomatosis (Myc) Proto-Oncogene Transcription Factor (AID 2282990); conditions: HepG2, Attagene cis-reporter transcription factor activity; actives raise or lower the signal
Myc proto-oncogene protein (Homo sapiens), sequence (P01106 whole entry, looked up, the tested form may be a part): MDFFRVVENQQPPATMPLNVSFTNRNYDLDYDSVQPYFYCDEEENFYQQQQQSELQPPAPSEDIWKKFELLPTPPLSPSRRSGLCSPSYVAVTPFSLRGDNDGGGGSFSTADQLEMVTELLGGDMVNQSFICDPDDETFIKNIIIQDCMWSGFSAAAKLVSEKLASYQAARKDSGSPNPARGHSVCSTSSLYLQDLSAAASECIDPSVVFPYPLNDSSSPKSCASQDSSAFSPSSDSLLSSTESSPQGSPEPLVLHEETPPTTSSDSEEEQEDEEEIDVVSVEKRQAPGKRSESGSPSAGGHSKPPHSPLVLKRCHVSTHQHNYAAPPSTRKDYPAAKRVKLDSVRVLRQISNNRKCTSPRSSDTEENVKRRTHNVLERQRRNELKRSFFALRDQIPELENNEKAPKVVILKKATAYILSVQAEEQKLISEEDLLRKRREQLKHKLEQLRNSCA
Summary of the method: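 Fluorescence intensity of reporter-specific cDNA fragments, separated by capillary electrophoresis, gives the signal. Transfected HepG2 cells carrying cis-promoter reporter constructs are incubated with compound for 24 h; DMSO serves as baseline.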

[10] = ATG_NF_kB_CIS: Attagene CIS-FACTORIAL HepG2 Assay for human Nuclear Factor Kappa B (NF-kB) (AID 2282991); conditions: HepG2 Attagene cis-factorial NF-kB reporter mRNA; actives raise or lower the signal
Summary of the method: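 Fluorescence of labelled RT-PCR products separated by capillary electrophoresis gives reporter mRNA levels from transfected HepG2 cells exposed 24 h; values are fitted in both directions relative to DMSO.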

[11] = ATG_Oct_MLP_CIS: Attagene CIS-FACTORIAL HepG2 Assay for human Octamer-Binding Transcription Factor (Oct) (AID 2282993); conditions: HepG2 Attagene cis-factorial Oct reporter, mRNA; actives raise or lower the signal
Summary of the method: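 After 24 h compound exposure, transfected HepG2 cells were lysed for total RNA; reporter-specific cDNA was PCR-amplified, fluorescently labelled and sized by capillary electrophoresis. Bidirectional curve fitting used DMSO as baseline.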

[12] = target: Cellular tumor antigen p53 (Homo sapiens) (UniProt P04637); test: ATG_p53_CIS: Attagene CIS-FACTORIAL HepG2 Assay for human p53 Transcription Factor (AID 2282994); conditions: HepG2 p53 cis-element reporter, Attagene mRNA; actives raise or lower the signal
Cellular tumor antigen p53 (Homo sapiens), sequence (P04637 whole entry, looked up): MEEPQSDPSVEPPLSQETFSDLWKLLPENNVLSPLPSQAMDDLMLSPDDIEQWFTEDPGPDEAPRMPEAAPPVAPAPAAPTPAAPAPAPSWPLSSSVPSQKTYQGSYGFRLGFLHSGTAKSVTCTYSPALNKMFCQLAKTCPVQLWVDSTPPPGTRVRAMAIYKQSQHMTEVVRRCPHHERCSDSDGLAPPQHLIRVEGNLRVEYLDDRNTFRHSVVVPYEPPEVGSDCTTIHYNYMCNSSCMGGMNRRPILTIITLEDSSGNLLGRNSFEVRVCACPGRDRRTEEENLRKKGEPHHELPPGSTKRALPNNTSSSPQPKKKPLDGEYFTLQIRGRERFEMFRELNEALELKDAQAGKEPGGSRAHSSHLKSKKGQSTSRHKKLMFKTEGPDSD
Summary of the method: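 HepG2 cells transiently transfected with cis-regulated multiple reporter transcription units, dosed 24 h. Reporter mRNA measured by RT-PCR, 6-FAM primer extension, HpaI digestion and capillary electrophoresis; bidirectional fit relative to DMSO.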

[13] = BSK_3C_TissueFactor: BioMAP Diversity Plus: 3C Assay for Tissue Factor Biomarker Activity (AID 2282997); conditions: BioMAP 3C HUVEC, tissue factor biomarker readout; actives raise or lower the signal
Summary of the method: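 Values derive from bidirectional curve fitting against DMSO of Tissue Factor ELISA signals, taken 24 h after dosing primary human umbilical vein endothelial cells.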

[14] = BSK_3C_uPAR: BioMAP Diversity Plus: 3C Assay for Urokinase-type plasminogen activator receptor (uPAR) Biomarker Activity (AID 2282998); conditions: BioMAP 3C HUVEC, uPAR biomarker ELISA; actives raise or lower the signal
Summary of the method: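 Values derive from bidirectional curve fitting relative to DMSO, which served as baseline of activity. uPAR was measured by ELISA in human umbilical vein endothelial primary cultures 24 h after compound addition.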

[15] = BSK_3C_VCAM1: BioMAP Diversity Plus: 3C Assay for Vascular cell adhesion molecule 1 (VCAM1) Biomarker Activity (AID 2282999); conditions: BioMAP 3C HUVEC, VCAM1 ELISA, cytokine-stimulated; actives raise or lower the signal
Summary of the method: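 Human umbilical vein endothelial cells (3C system), biomarker read by ELISA 24 h after dosing; bidirectional fit against DMSO baseline. Cytotoxicity tracked by SRB total-protein staining in parallel cultures at biomarker time.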

[16] = target: Bile acid receptor (Homo sapiens) (UniProt Q96RI1); test: ATG_FXR_TRANS: Attagene TRANS-FACTORIAL HepG2 Assay for Farnesoid X Receptor (FXR) (AID 2282979; active means hit-call score of the fitted dose curve at least 0.9, where 1 is the maximum;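 further: hits raise reporter mRNA above DMSO so AC50 marks FXR activation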); conditions: HepG2 Attagene TRANS FXR-GAL4 reporter transcription
Summary of the method: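 Chimeric FXR-GAL4 activity in transiently transfected human HepG2 liver cells is scored as induction of reporter mRNA after 24 h of dosing. Detection uses RT-PCR with fluorescent labelling and capillary electrophoresis, with DMSO serving as baseline.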

[17] = target: Hepatocyte nuclear factor 4-alpha (Homo sapiens) (UniProt P41235); test: ATG_HNF4a_TRANS: Attagene TRANS-FACTORIAL HepG2 Assay for human Hepatocyte Nuclear Factor 4 alpha (HNF4a) (AID 2282982; active means hit-call score of the fitted dose curve at least 0.9, where 1 is the maximum); conditions: HepG2 HNF4a transactivation reporter, mRNA readout
Hepatocyte nuclear factor 4-alpha (Homo sapiens), sequence (P41235 whole entry, looked up, the tested form may be a part): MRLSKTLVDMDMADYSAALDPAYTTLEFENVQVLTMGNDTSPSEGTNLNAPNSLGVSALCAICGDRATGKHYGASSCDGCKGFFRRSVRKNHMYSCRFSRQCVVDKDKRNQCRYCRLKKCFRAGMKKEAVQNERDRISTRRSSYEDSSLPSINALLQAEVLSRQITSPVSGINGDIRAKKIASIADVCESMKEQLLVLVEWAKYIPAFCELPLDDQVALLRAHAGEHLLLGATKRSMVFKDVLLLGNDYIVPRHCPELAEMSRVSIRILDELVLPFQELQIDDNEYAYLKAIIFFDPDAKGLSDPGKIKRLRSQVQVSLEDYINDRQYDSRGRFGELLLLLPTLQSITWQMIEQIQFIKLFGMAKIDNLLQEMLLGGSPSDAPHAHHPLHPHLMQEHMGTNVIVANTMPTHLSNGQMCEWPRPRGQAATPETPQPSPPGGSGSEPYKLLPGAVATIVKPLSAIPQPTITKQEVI
Summary of the method: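 HepG2 cells transiently transfected with HNF4a-Gal4 chimera and GAL4-UAS reporter units, dosed for 24 h. Reporter mRNA measured by RT-PCR, fluorescent primer extension and capillary electrophoresis; gain-of-signal fitted relative to DMSO.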

[18] = ATG_NRF2_ARE_CIS: Attagene CIS-FACTORIAL HepG2 Assay for human Nuclear Factor Erythroid 2 Related Factor 2 (NFR2) response to Antioxidant Response Elements (ARE) (AID 2282992); conditions: HepG2 Attagene ARE/NRF2 reporter, transcription factor activity; actives raise or lower the signal
Summary of the method: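 HepG2 cells transiently transfected with multiplexed cis-element reporter constructs, 24 h after chemical dosing; reporter mRNA quantified by RT-PCR, fluorescent primer extension, HpaI digestion and capillary electrophoresis. Bidirectional fit relative to DMSO.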

[19] = target: Oxysterols receptor LXR-alpha (Homo sapiens) (UniProt Q13133); test: ATG_LXRa_TRANS: Attagene TRANS-FACTORIAL HepG2 Assay for human Liver X Receptor alpha (LXRa) (AID 2282980; active means hit-call score of the fitted dose curve at least 0.9, where 1 is the maximum); conditions: HepG2 Attagene TRANS reporter, LXRa transactivation
Oxysterols receptor LXR-alpha (Homo sapiens), sequence (Q13133 whole entry, looked up): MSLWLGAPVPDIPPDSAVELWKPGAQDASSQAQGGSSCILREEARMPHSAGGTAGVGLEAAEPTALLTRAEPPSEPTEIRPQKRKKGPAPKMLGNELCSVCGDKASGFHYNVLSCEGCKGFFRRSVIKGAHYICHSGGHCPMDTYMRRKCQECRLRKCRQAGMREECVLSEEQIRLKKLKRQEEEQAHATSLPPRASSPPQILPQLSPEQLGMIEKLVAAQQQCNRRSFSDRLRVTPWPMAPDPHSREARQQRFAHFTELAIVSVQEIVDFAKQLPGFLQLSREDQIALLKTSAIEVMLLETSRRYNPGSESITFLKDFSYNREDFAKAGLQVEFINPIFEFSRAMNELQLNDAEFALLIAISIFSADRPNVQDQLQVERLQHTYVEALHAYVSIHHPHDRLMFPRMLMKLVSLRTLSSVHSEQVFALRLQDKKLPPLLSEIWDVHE
Summary of the method: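 Transient HepG2 transfectants, 24 h dosing, RT-PCR/CE mRNA reporter quantitation; gain-of-signal vs DMSO.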

Measured: AC50

CC#Cc1cc(C)nc(Nc2ccccc2)n1
inactive: [1] | [2] | [3] | [4] | [5] | [6] | [7] | [8] | [9] | [10] | [11] | [12] | [13] | [14] | [15]

CCCCCCCCCC[N+](C)(C)CCCCCCCCCC
inactive: [16] | [2] | [17] | [3] | [4] | [5] | [6] | [8] | [10]
active: [7] 100 µM | [9] 7.82 µM | [18] 3.63 µM | [11] 3.99 µM | [12] 100 µM | [13] 4.21 µM | [14] 2.43 µM | [15] 6.12 µM

Cc1ccccc1[N+](=O)[O-]
inactive: [3] | [4] | [6] | [7] | [8] | [9] | [10] | [11] | [12] | [13] | [14] | [15]

Cc1cc(-c2ccc(N)c(C)c2)ccc1N
inactive: [19] | [2] | [17] | [3] | [4] | [5] | [6] | [7] | [8] | [9] | [18] | [12] | [13] | [14] | [15]
active: [12] 100 µM

COS(=O)(=O)OC
inactive: [19] | [2] | [3] | [4] | [5] | [6] | [7] | [8] | [9] | [10] | [18] | [12] | [13] | [14] | [15]

CCNc1nc(NC(C)C)nc(SC)n1
inactive: [19] | [2] | [17] | [3] | [4] | [6] | [7] | [8] | [9] | [10] | [11] | [13] | [14] | [15]
